# Records with an inconclusive call do not appear. A number with no mark means an inactive call. Calls of active or inactive are those of the source. Calls follow the shape of the dose curve; as a rule, active = well fitted cell-killing curve with a large enough effect; inconclusive = small, poorly fitted or top-dose-only effect, or effect the other way; inactive = no such curve, though single readings can be large or run the other way.
# Experiment: Quantitative High-Throughput drug screen in 47 multiple myeloma cell lines against the NCATS MIPE library collection: OPM1_PLB cell viability assay (AID 1918989); also: nearly all actives have a fitted effect of over 40% in size
# Conditions: CellTiter-Glo, 48 h; series mostly up to 45.8 µM; viability (% of control): at the top concentration
# Source text: PI: Beverly A. Mock Ph.D.
# Laboratory of Cancer Biology and Genetics,
# Center for Cancer Research, National Cancer Institute,
# National Institute of Health, Bethesda, Maryland
# Drug resistance and disease progression are common in multiple myeloma (MM) patients, underscoring the need for new therapeutic combinations. […] We hypothesized that effective combinations would reduce MYC expression and enhance p16 activity. […] These preclinical data identify potentially useful drug combinations for evaluation in drug-resistant MM and reveal potential mechanisms of combined drug sensitivity.
# Described herein is the primary MIPE qHTS used to cherrypick compounds. Validated compounds were then further tested for potential synergistic activiy.
# [1] Peat TJ, Gaikwad SM, Dubois W, Gyabaah-Kessie N, Zhang S, Gorjifard S, Phyo Z, Andres M, Hughitt VK, Simpson RM, Miller MA, Girvin AT, Taylor A, Williams D, D'Antonio N, Zhang Y, Rajagopalan A, Flietner E, Wilson K, Zhang X, Shinn P, Klumpp-Thomas C, McKnight C, Itkin Z, Chen L, Kazandijian D, Zhang J, Michalowski AM, Simmons JK, Keats J, Thomas CJ, Mock BA. Drug combinations identified by high-throughput screening promote cell cycle transition and upregulate Smad pathways in myeloma. Cancer Lett. 2023 Aug 1;568:216284. doi: 10.1016/j.canlet.2023.216284. Epub 2023 Jun 24. PMID: 37356470; PMCID: PMC10408729.
# SEQUENCE No. (e.g., 1, 2, 3, etc.); […] (e.g., Cells, Incubation, Reagent, etc.); VALUE and DESCRIPTION.
# 1; Cells; 5 uL; white, solid bottom 1536-well Greiner assay plate.
# 2; Compounds; 23 nL; Kalypsis pin tool (Wako USA) equipped with a 1536-well pin head to transfer to the assay plates.
# 3; Incubation; 48 hours; 37C incubation.
# 4; Reagent;5uL; CellTiter Glo (Promega).
# 5; Detector; 425V; Luminescence; Viewlux PerkinElmer.
# NOTES (numbers refer to Sequence numbers above)
# 1. The cell-based screening methods employed in this study were like those previously published. Briefly, the corresponding myeloma cell lines were screened in 1,536-well plates with 500 cells, 5-uL per well for inhibition of cell viability (assessed by measuring ATP levels with CellTiterGlo).
# 2. NCATS MIPE 4.0 library of approved and investigational drugs were added using the Kalypsis pin tool. Wells treated with DMSO only for 100% viability and media only for 0% viability were used as controls.
# 3. The assay plates were covered and incubated for 48 hours in a 37C, 5% CO2 incubator with controlled humidity.
# 4. After 48 hours, CellTilter-GloTM luminescent substrate mix (Promega) reagent was added to the assay plate and plates we incubated for 5 min at room temperature.
# 5. Signal was measured as median relative luminescence units on a ViewLux (PerkinElmer) multiplate reader.
# [1] Heske CM, Davis MI, Baumgart JT, Wilson K, Gormally MV, Chen L, Zhang X, Ceribelli M, Duveau DY, Guha R, Ferrer M, Arnaldez FI, Ji J, Tran HL, Zhang Y, Mendoza A, Helman LJ, Thomas CJ. Matrix Screen Identifies Synergistic Combination of PARP Inhibitors and Nicotinamide Phosphoribosyltransferase (NAMPT) Inhibitors in Ewing Sarcoma. Clin Cancer Res. 2017 Dec 1;23(23):7301-7311. doi: 10.1158/1078-0432.CCR-17-1121. Epub 2017 Sep 12. PMID: 28899971; PMCID: PMC6636827.
# Potency is read from the fitted curve at half-maximal effect.
SMILES,viability (% of control) [%],Potency
CC[C@H](NC(C)C)[C@H](O)c1ccc(O)c2[nH]c(=O)ccc12,157,–
NS(=O)(=O)c1cc2c(cc1Cl)NC(C(Cl)Cl)NS2(=O)=O (stereo not given),120,–
CCCCc1oc2ccc(NS(C)(=O)=O)cc2c1C(=O)c1ccc(OCCCN(CCCC)CCCC)cc1,–,13.2 µM (active)
CCOC(=O)c1ccc(OC(=O)CCCCCN=C(N)N)cc1,138,–
CCn1cc(C(=O)O)c(=O)c2cc(F)c(N3CCNCC3)cc21,154,–
O=C(O)C1CCCN(CCC=C(c2ccccc2)c2ccccc2)C1 (stereo not given),157,–
CCCc1nc(C)c2c(=O)[nH]c(-c3cc(S(=O)(=O)N4CCN(CC)CC4)ccc3OCC)nn12,–,7.43 µM (active)
CNS(=O)(=O)Cc1ccc2[nH]cc(CCN(C)C)c2c1,109,–
Cc1cc(NS(=O)(=O)c2ccc(N)cc2)no1,118,–
CC(=O)CC(c1ccccc1)c1c(O)c2ccccc2oc1=O (stereo not given),141,–
NNC(=O)c1ccncc1,115,–
COc1cc(NS(=O)(=O)c2ccc(N)cc2)nc(OC)n1,145,–
C1CCC(C(CC2CCCCN2)C2CCCCC2)CC1 (stereo not given),–,10.5 µM (active)
O=C(O)c1cc(=O)[nH]c(=O)[nH]1,163,–
S=P(N1CC1)(N1CC1)N1CC1,152,–
CC(C)(C)C(=O)OCOP(=O)(COCCn1cnc2c(N)ncnc21)OCOC(=O)C(C)(C)C,–,6.62 µM (active)
C[C@@H]1C[C@H]2[C@@H]3CCC4=CC(=O)C=C[C@]4(C)[C@@]3(Cl)[C@@H](O)C[C@]2(C)[C@@]1(OC(=O)c1ccco1)C(=O)CCl,–,10.5 µM (active)
CCCCOc1ccc(CC(=O)NO)cc1,–,14.8 µM (active)
CCCCCCNC(=O)n1cc(F)c(=O)[nH]c1=O,100,–
CN(C)CCc1c[nH]c2ccc(CS(=O)(=O)N3CCCC3)cc12,135,–

SMILES,viability (% of control) [%],Potency
CC1=CC(=O)c2ccccc2C1=O,–,23.5 µM (active)
CN1CCN(c2c(F)cc3c(=O)c(C(=O)O)cn4c3c2OCN4C)CC1,130,–
COC(=O)Nc1nc2ccc(C(=O)c3ccccc3)cc2[nH]1,–,1.66 µM (active)
CC(=O)Oc1ccccc1C(=O)Nc1ncc([N+](=O)[O-])s1,–,24.1 µM (active)
CC[C@H](C)C(=O)O[C@H]1C[C@@H](C)C=C2C=C[C@H](C)[C@H](CC[C@@H]3C[C@@H](O)CC(=O)O3)[C@H]21,–,11.8 µM (active)
CNS(=O)(=O)CCc1ccc2[nH]cc(C3CCN(C)CC3)c2c1,–,5.26 µM (active)
Nc1[nH]c(=O)ncc1F,126,–
COc1ncnc(NS(=O)(=O)c2ccc(N)cc2)c1OC,142,–
CC1(C)[C@H](C(=O)O)N2C(=O)C[C@H]2S1(=O)=O,161,–
CCCN[C@H]1CCc2nc(N)sc2C1,140,–
Cc1nnc(C(=O)NC(C)(C)c2nc(C(=O)NCc3ccc(F)cc3)c(O)c(=O)n2C)o1,142,–
NCCCC(O)(P(=O)(O)O)P(=O)(O)O,125,–
CCOC(=O)[C@H](CCc1ccccc1)N[C@H]1CS[C@H](c2cccs2)CN(CC(=O)O)C1=O,–,5.9 µM (active)
Cc1ccnc2c1NC(=O)c1cccnc1N2C1CC1,154,–
CCN(C)C(=O)Oc1cccc([C@H](C)N(C)C)c1,143,–
COc1ccccc1OCC(O)COC(N)=O (stereo not given),112,–
CCn1cc(C(=O)O)c(=O)c2cc(F)c(N3CCNCC3)nc21,88.7,–
CC(=O)[C@H]1CC[C@H]2[C@@H]3CC=C4C[C@@H](O)CC[C@]4(C)[C@H]3CC[C@]12C,121,–
CC(C)C[C@H](NC(=O)[C@H](CCc1ccccc1)NC(=O)CN1CCOCC1)C(=O)N[C@@H](Cc1ccccc1)C(=O)N[C@@H](CC(C)C)C(=O)[C@@]1(C)CO1,–,0.0093 µM (active)
NC(=O)c1cccnc1,124,–

# — PubChem BioAssay (NCATS)
